# The supplement of paper PMC9794691
# Legend:
# Experiment in all cases: area under confluence curve of osimertinib + compound combination regimen (DTP regrowth); compare to osimertinib-only DTP control AUC of the same experiment (AUC (confluence x time, arbitrary))
# PC9 = tested on: PC9
# How it was run: (§1)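 EGFR-mutant NSCLC lines went into 48-well plates at 20,000–30,000 cells/well in RPMI 1640 with 10% FBS and were kept at 37 °C, 5% CO2. Cells got either the EGFR inhibitor plus a fixed-dose test compound from the start through the persister stage (10–21 days) and then drug-free medium, or the inhibitor alone followed by the test compound. Medium was changed every 3–4 days until wells given only the inhibitor regrew to confluence. The endpoint was the area under the IncuCyte confluence–time curve, calculated in Prism and reported as the median of triplicates where available.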
# H1975 = tested on: H1975
# How it was run: as §1
# HCC2279 = tested on: HCC2279
# How it was run: as §1
# HCC2935 = tested on: HCC2935
# How it was run: as §1
# HCC4006 = tested on: HCC4006
# How it was run: as §1
# HCC827 = tested on: HCC827
# How it was run: as §1
# II-18 = tested on: II-18
# How it was run: as §1
# [1] = test compound dose 1000 nM, dosing schedule: sequential, osimertinib-only DTP control AUC in same experiment: 15001, DMSO control AUC in same experiment: 22064
# [2] = test compound dose 1000 nM, dosing schedule: upfront, osimertinib-only DTP control AUC in same experiment: 24924, DMSO control AUC in same experiment: 22064
smiles,measurement,setting,value
CCn1cc(-c2cccc(C(F)(F)F)c2)c2sc(C(=N)NC3CCS(=O)(=O)CC3)cc2c1=O + C=CC(=O)Nc1cc(Nc2nccc(-c3cn(C)c4ccccc34)n2)c(OC)cc1N(C)CCN(C)C [osimertinib],area under confluence curve,"PC9; test compound dose 1000 nM, dosing schedule: sequential, osimertinib-only DTP control AUC in same experiment: 4730, DMSO control AUC in same experiment: 72888",4010
same,area under confluence curve,"PC9; test compound dose 1000 nM, dosing schedule: upfront, osimertinib-only DTP control AUC in same experiment: 8775, DMSO control AUC in same experiment: 72888",6420
Cc1cccc(-c2[nH]c(C(C)(C)C)nc2-c2ccc3nccnc3c2)n1 + C=CC(=O)Nc1cc(Nc2nccc(-c3cn(C)c4ccccc34)n2)c(OC)cc1N(C)CCN(C)C [osimertinib],area under confluence curve,"PC9; test compound dose 1000 nM, dosing schedule: sequential, osimertinib-only DTP control AUC in same experiment: 13130, DMSO control AUC in same experiment: 20567",13600
same,area under confluence curve,PC9; [1],14500
same,area under confluence curve,"PC9; test compound dose 1000 nM, dosing schedule: upfront, osimertinib-only DTP control AUC in same experiment: 18577, DMSO control AUC in same experiment: 20567",20300
same,area under confluence curve,PC9; [2],25300
O=C(c1cc(Cc2n[nH]c(=O)c3ccccc23)ccc1F)N1CCN(C(=O)C2CC2)CC1 [Olaparib] + C=CC(=O)Nc1cc(Nc2nccc(-c3cn(C)c4ccccc34)n2)c(OC)cc1N(C)CCN(C)C [osimertinib],area under confluence curve,"H1975; test compound dose 1000 nM, dosing schedule: sequential, osimertinib-only DTP control AUC in same experiment: 22968, DMSO control AUC in same experiment: 15857",19500
same,area under confluence curve,"H1975; test compound dose 1000 nM, dosing schedule: upfront, osimertinib-only DTP control AUC in same experiment: 27164, DMSO control AUC in same experiment: 15857",21000
same,area under confluence curve,"HCC2279; test compound dose 1000 nM, dosing schedule: sequential, osimertinib-only DTP control AUC in same experiment: 26096, DMSO control AUC in same experiment: 14404",23100
same,area under confluence curve,"HCC2279; test compound dose 1000 nM, dosing schedule: upfront, osimertinib-only DTP control AUC in same experiment: 33120, DMSO control AUC in same experiment: 14404",29800
same,area under confluence curve,"HCC2935; test compound dose 1000 nM, dosing schedule: sequential, osimertinib-only DTP control AUC in same experiment: 22314, DMSO control AUC in same experiment: 19215",20700
same,area under confluence curve,"HCC2935; test compound dose 1000 nM, dosing schedule: upfront, osimertinib-only DTP control AUC in same experiment: 29846, DMSO control AUC in same experiment: 19215",26000
same,area under confluence curve,"HCC4006; test compound dose 1000 nM, dosing schedule: sequential, osimertinib-only DTP control AUC in same experiment: 12791, DMSO control AUC in same experiment: 18415",11700
same,area under confluence curve,"HCC4006; test compound dose 1000 nM, dosing schedule: upfront, osimertinib-only DTP control AUC in same experiment: 17269, DMSO control AUC in same experiment: 18415",18000
same,area under confluence curve,"HCC827; test compound dose 1000 nM, dosing schedule: sequential, osimertinib-only DTP control AUC in same experiment: 15330, DMSO control AUC in same experiment: 21320",12400
same,area under confluence curve,"HCC827; test compound dose 1000 nM, dosing schedule: upfront, osimertinib-only DTP control AUC in same experiment: 20798, DMSO control AUC in same experiment: 21320",23700
same,area under confluence curve,"II-18; test compound dose 1000 nM, dosing schedule: sequential, osimertinib-only DTP control AUC in same experiment: 8624, DMSO control AUC in same experiment: 11834",9480
same,area under confluence curve,"II-18; test compound dose 1000 nM, dosing schedule: upfront, osimertinib-only DTP control AUC in same experiment: 10856, DMSO control AUC in same experiment: 11834",9420
Cc1nc(Nc2ncc(C(=O)Nc3c(C)cccc3Cl)s2)cc(N2CCN(CCO)CC2)n1 [Dasatinib] + C=CC(=O)Nc1cc(Nc2nccc(-c3cn(C)c4ccccc34)n2)c(OC)cc1N(C)CCN(C)C [osimertinib],area under confluence curve,"H1975; test compound dose 100 nM, dosing schedule: upfront, osimertinib-only DTP control AUC in same experiment: 18969, DMSO control AUC in same experiment: 14522",1440
same,area under confluence curve,"HCC2279; test compound dose 100 nM, dosing schedule: upfront, osimertinib-only DTP control AUC in same experiment: 43517, DMSO control AUC in same experiment: 29252",15300
same,area under confluence curve,"HCC2935; test compound dose 100 nM, dosing schedule: upfront, osimertinib-only DTP control AUC in same experiment: 10360, DMSO control AUC in same experiment: 13875",3810
same,area under confluence curve,"HCC4006; test compound dose 100 nM, dosing schedule: upfront, osimertinib-only DTP control AUC in same experiment: 21234, DMSO control AUC in same experiment: 16638",4610
same,area under confluence curve,"HCC827; test compound dose 100 nM, dosing schedule: upfront, osimertinib-only DTP control AUC in same experiment: 39553, DMSO control AUC in same experiment: 30859",3890
same,area under confluence curve,"II-18; test compound dose 30 nM, dosing schedule: upfront, osimertinib-only DTP control AUC in same experiment: 13359, DMSO control AUC in same experiment: 11408",2420
Cc1cc(N2C[C@@H](C)N[C@@H](C)C2)ncc1-c1ccc(-c2nc3c(ccn3C)c(=O)[nH]2)cc1 + C=CC(=O)Nc1cc(Nc2nccc(-c3cn(C)c4ccccc34)n2)c(OC)cc1N(C)CCN(C)C [osimertinib],area under confluence curve,"H1975; test compound dose 1000 nM, dosing schedule: sequential, osimertinib-only DTP control AUC in same experiment: 15943, DMSO control AUC in same experiment: 20657",12600
same,area under confluence curve,"H1975; test compound dose 1000 nM, dosing schedule: upfront, osimertinib-only DTP control AUC in same experiment: 27804, DMSO control AUC in same experiment: 20657",11600
same,area under confluence curve,"HCC2279; test compound dose 1000 nM, dosing schedule: sequential, osimertinib-only DTP control AUC in same experiment: 15997, DMSO control AUC in same experiment: 40085",7150
same,area under confluence curve,"HCC2279; test compound dose 1000 nM, dosing schedule: upfront, osimertinib-only DTP control AUC in same experiment: 28057, DMSO control AUC in same experiment: 40085",4140
same,area under confluence curve,"HCC2935; test compound dose 1000 nM, dosing schedule: sequential, osimertinib-only DTP control AUC in same experiment: 7139, DMSO control AUC in same experiment: 15413",3770
same,area under confluence curve,"HCC2935; test compound dose 1000 nM, dosing schedule: upfront, osimertinib-only DTP control AUC in same experiment: 19044, DMSO control AUC in same experiment: 15413",6190
same,area under confluence curve,"HCC4006; test compound dose 1000 nM, dosing schedule: sequential, osimertinib-only DTP control AUC in same experiment: 14882, DMSO control AUC in same experiment: 10921",6450
same,area under confluence curve,"HCC4006; test compound dose 1000 nM, dosing schedule: upfront, osimertinib-only DTP control AUC in same experiment: 18913, DMSO control AUC in same experiment: 10921",7770
same,area under confluence curve,"HCC827; test compound dose 1000 nM, dosing schedule: sequential, osimertinib-only DTP control AUC in same experiment: 18675, DMSO control AUC in same experiment: 48895",2580
same,area under confluence curve,"HCC827; test compound dose 1000 nM, dosing schedule: upfront, osimertinib-only DTP control AUC in same experiment: 25542, DMSO control AUC in same experiment: 48895",7720
same,area under confluence curve,"II-18; test compound dose 1000 nM, dosing schedule: sequential, osimertinib-only DTP control AUC in same experiment: 21122, DMSO control AUC in same experiment: 7080",1300
same,area under confluence curve,"II-18; test compound dose 1000 nM, dosing schedule: upfront, osimertinib-only DTP control AUC in same experiment: 22894, DMSO control AUC in same experiment: 7080",1140
Cc1nc2nc(C)c(O[C@@H]3CCN(c4ccc(-c5ccc(CN6CCOCC6)nn5)cc4)C3)c(C)n2n1 + C=CC(=O)Nc1cc(Nc2nccc(-c3cn(C)c4ccccc34)n2)c(OC)cc1N(C)CCN(C)C [osimertinib],area under confluence curve,"PC9; test compound dose 1000 nM, dosing schedule: sequential, osimertinib-only DTP control AUC in same experiment: 10725, DMSO control AUC in same experiment: 30578",14600
same,area under confluence curve,"PC9; test compound dose 1000 nM, dosing schedule: upfront, osimertinib-only DTP control AUC in same experiment: 10245, DMSO control AUC in same experiment: 30578",12400
C[C@@H]1COCCN1c1cc(C2([S@](C)(=N)=O)CC2)nc(-c2cc[nH]c3nccc2-3)n1 + C=CC(=O)Nc1cc(Nc2nccc(-c3cn(C)c4ccccc34)n2)c(OC)cc1N(C)CCN(C)C [osimertinib],area under confluence curve,PC9; [1],14300
same,area under confluence curve,"PC9; test compound dose 1000 nM, dosing schedule: sequential, osimertinib-only DTP control AUC in same experiment: 15044, DMSO control AUC in same experiment: 30604",12300
same,area under confluence curve,"PC9; test compound dose 1000 nM, dosing schedule: upfront, osimertinib-only DTP control AUC in same experiment: 20672, DMSO control AUC in same experiment: 30604",15900
same,area under confluence curve,PC9; [2],16500
CN(C)C(=O)c1cc2cnc(Nc3ccc(N4CCNCC4)cn3)nc2n1C1CCCC1 [Ribociclib] + C=CC(=O)Nc1cc(Nc2nccc(-c3cn(C)c4ccccc34)n2)c(OC)cc1N(C)CCN(C)C [osimertinib],area under confluence curve,"PC9; test compound dose 300 nM, dosing schedule: sequential, osimertinib-only DTP control AUC in same experiment: 23366, DMSO control AUC in same experiment: 88996",13600
same,area under confluence curve,"PC9; test compound dose 300 nM, dosing schedule: upfront, osimertinib-only DTP control AUC in same experiment: 29852, DMSO control AUC in same experiment: 88996",20500
COC[C@H]1Cn2cc(-c3nc(Nc4ccnn4C)ncc3C)nc2C(=O)N1Cc1ccc(F)c(F)c1 + C=CC(=O)Nc1cc(Nc2nccc(-c3cn(C)c4ccccc34)n2)c(OC)cc1N(C)CCN(C)C [osimertinib],area under confluence curve,"PC9; test compound dose 100 nM, dosing schedule: sequential, osimertinib-only DTP control AUC in same experiment: 11414, DMSO control AUC in same experiment: 31219",6430
same,area under confluence curve,"PC9; test compound dose 100 nM, dosing schedule: sequential, osimertinib-only DTP control AUC in same experiment: 14554, DMSO control AUC in same experiment: 49189",2470
same,area under confluence curve,"PC9; test compound dose 100 nM, dosing schedule: upfront, osimertinib-only DTP control AUC in same experiment: 18848, DMSO control AUC in same experiment: 31219",2020
same,area under confluence curve,"PC9; test compound dose 100 nM, dosing schedule: upfront, osimertinib-only DTP control AUC in same experiment: 24473, DMSO control AUC in same experiment: 49189",2580
